From ChEMBL document CHEMBL3988442, “University of Dundee, Small-Polar-MMV Screening Library” (2021)
The whole screen tested about 69,000 compounds, of which about 1,000 (1.4%) showed an effect of 50% or more. The sample as a whole holds a higher share of strong results than the screen did.

Test system: Leishmania donovani
Assay: Leishmania intramacrophage assay
Assay type: functional, organism-based
Parameters: scale not given: in the data most compounds retested in dose-response had high values

Which “Percent Effect” value (30.3 µM, […]) does the source give for `CC(Cn1cccn1)C(=O)N1CCCN(Cc2cscn2)CC1` (stereo unspecified) here?
The value was 10.45%.

How did the “Percent Effect” value (30.3 µM, […]) turn out when `O=C(c1cccs1)N1CCc2c(nc(N3CCCC3)[nH]c2=O)C1` was run?
The value was -25.29%.

For `CN(C)C(=O)C1CCN(Cn2nc(-c3ccc(F)cc3)oc2=O)CC1`, which “Percent Effect” value (30 µM) is on record?
Its value is -5.064%.

`c1cnnc(N2CCCC(NCc3nc(-c4ccsc4)no3)C2)c1` (stereo unspecified) was tested. Which “Percent Effect” value (30.3 µM, […]) did it give?
The value was 12.92%.

How did the “Percent Effect” value (30.3 µM, […]) turn out when `CC(NCc1cnc(N2CCN(C)CC2)nc1)c1ccc(F)cc1` (stereo unspecified) was run?
Its value is 58.55%.

How did the “Percent Effect” value (30.3 µM, […]) turn out when `CC(NCc1ccncc1)c1ccc(N2CCN(C)CC2)c(F)c1.Cl` (stereo unspecified) was run?
Its value is -0.6983%.

`CN1CCN(c2ncc(CNCCCc3cccc(F)c3)cn2)CC1` was tested. Which “Percent Effect” value (30.3 µM, […]) did it give?
Its value is 20.79%.

`Cn1ccnc1CNC1CCCOc2c1ccc1ccccc21` (stereo unspecified) was tested. Which “Percent Effect” value (30.3 µM, […]) did it give?
The value was 20.1%.

For `c1ccc(Cn2ccnc2CNC2CCCOc3ccccc32)cc1` (stereo unspecified), which “Percent Effect” value (30.3 µM, […]) is on record?
Its value is 4.41%.

`Cc1ccc2c(c1)OCCCC2NCc1nccn1Cc1ccccc1` (stereo unspecified) was tested. Which “Percent Effect” value (30.3 µM, […]) did it give?
The value was 50.6%.

`Cc1ccc2c(c1)OCCCC2NCc1nccn1CC(C)C` (stereo unspecified) was tested. Which “Percent Effect” value (30.3 µM, […]) did it give?
Its value is 9.865%.

Which “Percent Effect” value (30.3 µM, […]) does the source give for `Cc1ccc2c(c1)C(NCc1nccn1Cc1ccccc1)CCCO2` (stereo unspecified) here?
Its value is 23.59%.

Which “Percent Effect” value (30.3 µM, […]) does the source give for `Cc1cccc2c1OCCCC2NCc1nccn1Cc1ccccc1` (stereo unspecified) here?
The value was 82.89%.

`Cc1noc([C@@]23CCO[C@@H]2CCN(C(=O)CCC(C)C)C3)n1` was tested. Which “Percent Effect” value (30.3 µM, […]) did it give?
The value was -4.868%.

For `COCCN(CCC#N)S(=O)(=O)c1ccc(F)cc1Cl`, which “Percent Effect” value (30.3 µM, […]) is on record?
Its value is -7.04%.

How did the “Percent Effect” value (30 µM, 30.03 µM) turn out when `Cc1nc(CNC(=O)Cn2nc(-c3ccc(F)cc3)oc2=O)cs1` was run?
The value was -4.773%.

Which “Percent Effect” value (30.3 µM, […]) does the source give for `COc1ccc(-c2cn(CCSc3ncn[nH]3)nn2)cn1` here?
Its value is 35.9%.

With `Cc1nn(C)c(C)c1CN(C(=O)c1cc(Cl)c[nH]c1=O)C(C)C` as the compound, how does the “Percent Effect” value (30.3 µM, […]) read?
The value was 14.01%.

For `Cc1ncc2c(n1)CCCC2NC(=O)c1ccc(Cn2cccn2)cc1` (stereo unspecified), which “Percent Effect” value (30.3 µM, […]) is on record?
Its value is 26.01%.

For `CCCn1nc(C)c2c(C(F)F)cc(=O)n(CC(=O)O)c21`, which “Percent Effect” value (30.3 µM, […]) is on record?
Its value is 18.18%.

`COC(=O)Cn1c(=O)cc(C(F)F)c2c(C)nn(CC(F)F)c21` was tested. Which “Percent Effect” value (30.3 µM, […]) did it give?
Its value is 51.48%.

Which “Percent Effect” value (30.3 µM, […]) does the source give for `Cc1nn(CC(F)F)c2c1c(C(F)F)cc(=O)n2CC(=O)O` here?
Its value is -4.895%.

Which “Percent Effect” value (30.3 µM, […]) does the source give for `CC1(C)CN(C(CNS(C)(=O)=O)c2ccc(Cl)cc2)CCO1` (stereo unspecified) here?
The value was 30.45%.

`O=C(Cc1ccc(F)cc1)N1CCn2c(Cn3cncn3)cnc2C1` was tested. Which “Percent Effect” value (30.3 µM, […]) did it give?
The value was 5.226%.

Which “Percent Effect” value (30 µM) does the source give for `CCc1nc2n(n1)CC(NCc1nc(-c3ccccn3)no1)CC2` (stereo unspecified) here?
Its value is -15.89%.

For `Cc1noc(C)c1CC(=O)N1CCCC(Cn2ccnc2C)C1` (stereo unspecified), which “Percent Effect” value (30.3 µM, […]) is on record?
Its value is 14.7%.

`Cc1nccn1CC1CCCN(C(=O)Cc2ccsc2)C1` (stereo unspecified) was tested. Which “Percent Effect” value (30.3 µM, […]) did it give?
Its value is 72.54%.

With `CC(=O)N1CC(C(=O)N2CCCC(Cn3ccnc3C)C2)C1` (stereo unspecified) as the compound, how does the “Percent Effect” value (30.3 µM, […]) read?
The value was 46.71%.

For `COc1ccc(CN2CCN(S(=O)(=O)c3cc(C(=O)O)cs3)CC2)cc1`, which “Percent Effect” value (30.3 µM, […]) is on record?
The value was 15%.

Which “Percent Effect” value (30.3 µM, […]) does the source give for `Cn1cc(C(=O)N2CC[C@@H]3[C@@H]2CCN3c2ccccn2)cn1` here?
Its value is 28.1%.

`CC(=O)NCCCOc1c(C)cccc1Cl` was tested. Which “Percent Effect” value (30.3 µM, […]) did it give?
Its value is 16.58%.

How did the “Percent Effect” value (30.3 µM, […]) turn out when `Cc1ccc(C(=O)N2CCC3(CCC(=O)N(CCN(C)C)C3)CC2)nc1` was run?
Its value is 0.8363%.

For `CCN1CCCC1Cn1ccc2ccc(C(=O)OC)cc2c1=O` (stereo unspecified), which “Percent Effect” value (30.3 µM, […]) is on record?
The value was -29.19%.

Which “Percent Effect” value (30.3 µM, […]) does the source give for `CCc1ccc2nc(NCC(O)CO)cc(C)c2c1` (stereo unspecified) here?
Its value is 21.82%.

How did the “Percent Effect” value (30.3 µM, […]) turn out when `CCc1ccc2nc(NCCCN(CCO)CCO)cc(C)c2c1` was run?
Its value is 97.87%.

How did the “Percent Effect” value (30.3 µM, […]) turn out when `CCc1ccc2nc(NCCOCCO)cc(C)c2c1` was run?
Its value is 19.28%.

With `CCc1ccc(CN2Cc3nccn3CC(Cn3cncn3)C2)o1.O=C(O)C(F)(F)F` (stereo unspecified) as the compound, how does the “Percent Effect” value (30.3 µM, […]) read?
Its value is 27.46%.

`COc1cccc(COCC(=O)N2CCC(CC(N)=O)CC2)c1` was tested. Which “Percent Effect” value (30 µM, 30.03 µM) did it give?
The value was -26.96%.

`Cc1c(C)n(-c2ccccn2)c2nc3c(c(N)c12)CCCCC3` was tested. Which “Percent Effect” value (30.3 µM, […]) did it give?
Its value is 70.72%.

How did the “Percent Effect” value (30.3 µM, […]) turn out when `Cc1c(C)n(Cc2ccccn2)c2nc3c(c(N)c12)CCCCCC3` was run?
Its value is 8.308%.

With `Cc1c(C)n(-c2ccccn2)c2nc3c(c(N)c12)CCCC3` as the compound, how does the “Percent Effect” value (30 µM, 30.03 µM) read?
Its value is 43.5%.

`CC1CN(C)c2ccccc2CN1C(=O)c1ccc[nH]1` (stereo unspecified) was tested. Which “Percent Effect” value (30 µM, 30.03 µM) did it give?
The value was 18.04%.

For `COCCn1cnc2ccc(NC(=O)c3ccc(OC)cc3)cc2c1=O`, which “Percent Effect” value (30.3 µM, […]) is on record?
The value was 23.03%.

`Cn1ccnc1COc1ccc(COC(=O)C2CCCO2)cc1` (stereo unspecified) was tested. Which “Percent Effect” value (30.3 µM, […]) did it give?
The value was -0.4672%.

Which “Percent Effect” value (30.3 µM, […]) does the source give for `Cc1c(CC(C#N)C(=O)Nc2cccc(O)c2)cnn1C` (stereo unspecified) here?
The value was -22.11%.

How did the “Percent Effect” value (30.3 µM, […]) turn out when `COc1ccc(Cl)cc1NC(=O)CN1CCc2nc(NC(C)=O)sc2C1` was run?
The value was -8.893%.

`COc1ccc(Cl)cc1NC(=O)N1CCc2nc(NC(C)=O)sc2C1` was tested. Which “Percent Effect” value (30.3 µM, […]) did it give?
The value was 55.24%.

For `COC(=O)Nc1nc2c(s1)CN(C(=O)NCc1cccs1)CC2`, which “Percent Effect” value (30.3 µM, […]) is on record?
Its value is -0.9773%.

For `Cn1ccnc1CN1CCCN(C(=O)c2ccc(O)nc2)CC1`, which “Percent Effect” value (30 µM) is on record?
The value was 25.73%.

How did the “Percent Effect” value (30.3 µM, […]) turn out when `Cc1nc2sccn2c1CN(CCCN(C)C)Cc1ccco1.O=C(O)CC(O)(CC(=O)O)C(=O)O` was run?
Its value is 41.01%.

`CC[C@@]1(O)CCN(C(=O)CCc2cnn(C)c2)C[C@H]1O` was tested. Which “Percent Effect” value (30.3 µM, […]) did it give?
The value was 28.56%.

Which “Percent Effect” value (30.3 µM, […]) does the source give for `COc1ccc(C(C)NCc2nnc(C)s2)cc1F` (stereo unspecified) here?
The value was 13.85%.

For `COc1ccc(C(C)NCCC(N)=O)cc1F` (stereo unspecified), which “Percent Effect” value (30.3 µM, […]) is on record?
The value was 52.68%.

`COc1ccc(C(C)NCCc2ccc(NC(C)=O)cc2)cc1F` (stereo unspecified) was tested. Which “Percent Effect” value (30.3 µM, […]) did it give?
The value was 23.19%.

How did the “Percent Effect” value (30.3 µM, […]) turn out when `CCSc1cc(C(=O)NCCc2nnc(-c3ccco3)[nH]2)ccn1` was run?
The value was -0.0887%.

`CN(CCn1nc2ccccn2c1=O)CC(=O)N(C)C1CCCCC1` was tested. Which “Percent Effect” value (30.3 µM, […]) did it give?
Its value is 4.76%.

For `Cc1nc(N2CCCC2)ncc1-c1cc(O)nc(N2CCCC2)n1`, which “Percent Effect” value (30 µM, 30.03 µM) is on record?
The value was 15.83%.

With `Cc1nc(N2CCCC2)ncc1-c1cc(O)nc(N2CCCCC2)n1` as the compound, how does the “Percent Effect” value (30.3 µM, […]) read?
The value was -14.51%.

How did the “Percent Effect” value (30.3 µM, […]) turn out when `Cc1nc(N2CCCC2)ncc1-c1cc(O)nc(N2CCN(C)CC2)n1` was run?
The value was 59.07%.

Which “Percent Effect” value (30.3 µM, […]) does the source give for `CCCS(=O)(=O)NC(=O)c1sc(C2CCCC2)nc1C` here?
Its value is 11.93%.

With `COCCNC(=O)C[C@@H]1COC[C@H]2CN(C(=O)C3CCOCC3)C[C@@H]12` as the compound, how does the “Percent Effect” value (30.3 µM, […]) read?
The value was 11.97%.

With `COCCNC(=O)C[C@@H]1COC[C@H]2CN(C(=O)c3cnccn3)C[C@@H]12` as the compound, how does the “Percent Effect” value (30 µM, 30.03 µM) read?
The value was 9.909%.

Which “Percent Effect” value (30.3 µM, […]) does the source give for `COCCNC(=O)C[C@@H]1COC[C@H]2CN(C(=O)COC)C[C@@H]12` here?
Its value is 51.2%.

Which “Percent Effect” value (30 µM) does the source give for `COC(=O)C(c1ccccc1)N(C)C(=O)c1ccnc(C)n1` (stereo unspecified) here?
The value was 22.67%.

How did the “Percent Effect” value (30.3 µM, […]) turn out when `Cc1ccccc1-n1ccc2nc(N3CCCC3)ncc2c1=O` was run?
The value was 13.99%.

For `CS(=O)(=O)CC(=O)N(CCN1CCOCC1)Cc1ccco1`, which “Percent Effect” value (30.3 µM, […]) is on record?
The value was -78.1%.
